Assay results: PubChem BioAssay (NCI)
About 79,000 compounds went through this panel and 15% of them were active in at least one assay; those are over-represented in the sample as a whole. A number with no mark means an inactive call. The source made the active and inactive calls. Cut-off read from the data, not from the text of the source: active = growth inhibition above about 70%; inactive = the rest.

What was measured:
[1] = NCI Yeast Anticancer Drug Screen. Data for the rad50 strain (AID 155);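 note: 0% = growth of vehicle-only cultures of the same strain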; settings: S. cerevisiae rad50 strain growth inhibition, active compounds read high
Outline: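 DNA repair mutant yeast, compound exposure, growth read-out; inhibition is taken relative to vehicle.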

[2] = NCI Yeast Anticancer Drug Screen. Data for the mec2-1 strain (AID 157); settings: S. cerevisiae mec2-1 strain, active compounds read high
Outline: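 Using mec2-1 yeast: add compound, measure growth, express inhibition versus vehicle-treated cultures.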

[3] = NCI Yeast Anticancer Drug Screen. Data for the sgs1 mgt1 strain (AID 161);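 note: 0% = growth of cultures given vehicle only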; settings: S. cerevisiae sgs1 mgt1 strain, active compounds read high
Outline: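 Percent growth inhibition was derived by comparing compound-exposed mutant yeast with vehicle-exposed cultures. The strain carries alterations in DNA damage repair.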

[4] = NCI Yeast Anticancer Drug Screen. Data for the cln2 rad14 strain (AID 165);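 note: 0% = growth equal to vehicle treated cultures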; settings: S. cerevisiae cln2 rad14 strain, active compounds read high
Outline: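 Yeast strain cln2 rad14, bearing defects in cell cycle control and DNA repair, serves as the test system; values reflect growth inhibition compared with vehicle.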

[5] = NCI Yeast Anticancer Drug Screen. Data for the bub3 strain (AID 167); settings: S. cerevisiae bub3 mutant strain, active compounds read high
Outline: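 In this screen, a yeast mutant lacking normal mitotic checkpoint function is challenged with compound. Relative growth versus vehicle gives the inhibition value.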

[6] = NCI Yeast Anticancer Drug Screen. Data for the mlh1 rad18 strain (AID 175); settings: S. cerevisiae mlh1 rad18 strain growth inhibition, active compounds read high
Outline: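 Steps: expose repair-defective yeast to compound; measure growth; express inhibition against vehicle-treated controls.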

[7] = at 5.0 µM (retest, dose inferred, filed as 0.5)
[8] = at 50.0 µM (retest, dose inferred, filed as 5.0)

SMILES	growth inhibition [1, 7]	growth inhibition [1, 8]	growth inhibition ([1]; at 50.0 µM)	growth inhibition [2, 7]	growth inhibition [2, 8]	growth inhibition ([2]; at 50.0 µM)	growth inhibition [3, 7]	growth inhibition [3, 8]	growth inhibition ([3]; at 50.0 µM)	growth inhibition [4, 7]	growth inhibition [4, 8]	growth inhibition ([4]; at 50.0 µM)	growth inhibition [5, 7]	growth inhibition [5, 8]	growth inhibition ([5]; at 50.0 µM)	growth inhibition [6, 7]	growth inhibition [6, 8]	growth inhibition ([6]; at 50.0 µM)
Cc1ccc(S(=O)(=O)Nc2ccc(C)cc2C)cc1	-3%	96% (active)	85.5% (active)	-6%	96% (active)	54%	-2%	97% (active)	55.4%	-3%	83% (active)	32.8%	-1%	95% (active)	63.4%	-2%	95% (active)	75.2% (active)
F[Si](c1ccccc1)(c1ccccc1)c1ccccc1	-3%	75% (active)	62%	3%	87% (active)	25.3%	8%	79% (active)	32.1%	0%	82% (active)	41.6%	-5%	98% (active)	45.6%	10%	94% (active)	79.5% (active)
O=C(CCn1[nH]c(=O)c(Cl)c(Cl)c1=O)NNc1ccc([N+](=O)[O-])cc1[N+](=O)[O-]	4%	36%	35.8%	-7%	2%	-4.7%	1%	18%	-12.9%	-2%	1%	-2.45%	1%	19%	26.2%	2%	17%	88.2% (active)
C/C(=N\NC(=O)c1ccc([N+](=O)[O-])cc1)c1ccccc1	8%	-5%	-2.65%	-19%	-1%	-5.45%	6%	-6%	10.3%	2%	11%	-7.95%	9%	14%	38.8%	15%	26%	-7.2%
CCC(CC)=NNc1ccc([N+](=O)[O-])cc1	7%	96% (active)	98.4% (active)	15%	95% (active)	97.7% (active)	8%	97% (active)	97.8% (active)	10%	94% (active)	95.3% (active)	4%	42%	97.9% (active)	11%	97% (active)	97.2% (active)
CC1CCN(SSc2nc3ccccc3s2)CC1	31%	91% (active)	28.4%	36%	94% (active)	80.5% (active)	51%	96% (active)	77.4% (active)	44%	70% (active)	21.4%	61%	97% (active)	82% (active)	30%	73% (active)	79% (active)
Cc1ccc(S(=O)(=O)N/N=C(\C=C\c2ccccc2)c2ccccc2)cc1	-1%	32%	59.1%	5%	57%	63.9%	24%	47%	59.5%	-19%	16%	44.4%	15%	49%	41.1%	20%	70% (active)	37.1%
CC(C)NCCCNc1nc(NCCCNC(C)C)c2nc(-c3ccccc3)c(-c3ccccc3)nc2n1	4%	82% (active)	52%	1%	88% (active)	58.7%	-2%	86% (active)	53.4%	-3%	56%	55.8%	0%	35%	50.1%	2%	90% (active)	57.2%
CCOC(=O)c1c(Cl)nc2ccccc2c1N=[N+]=[N-]	-10%	77% (active)	79.3% (active)	14%	95% (active)	82.5% (active)	-13%	93% (active)	88.7% (active)	20%	86% (active)	58%	-21%	81% (active)	86.8% (active)	2%	95% (active)	89.5% (active)
CCN(CC)CCCC(C)Nc1cc(C)nc2c1ccc1c2ccc2c(NC(C)CCCN(CC)CC)cc(C)nc21 (configuration not stated)	-2%	61%	58.1%	-39%	91% (active)	53.7%	-1%	59%	49.5%	7%	20%	71.4% (active)	-2%	96% (active)	96.3% (active)	-1%	85% (active)	54.2%
O=NNc1ccc2cc3ccc(NN=O)cc3nc2c1	16%	25%	43.2%	6%	26%	-11.1%	7%	24%	52.5%	11%	24%	27.7%	9%	14%	34.6%	15%	31%	52.7%
COc1ccccc1/C=C1\SC(=S)N(/C=C2\C(=O)Oc3ccccc3C2=O)C1=O	1%	12%	30.9%	-3%	27%	18.6%	8%	12%	54.2%	-8%	17%	58.9%	20%	38%	32.2%	-16%	14%	53.7%
COc1cccc(C=Nc2ccc(I)cc2)c1O.COc1cccc(C=Nc2ccc(I)cc2)c1O.[Co]	15%	56%	29.4%	11%	25%	11.7%	12%	31%	30.2%	10%	19%	21%	10%	9%	52.1%	13%	37%	19.2%
Cc1c2ccncc2c(C)c2c1[nH]c1ccc(OCCN(C)C)cc12	28%	93% (active)	99% (active)	5%	43%	77.3% (active)	5%	53%	93.3% (active)	7%	40%	71.8% (active)	4%	32%	88.9% (active)	7%	51%	96.3% (active)
OCCC1CCN(CC/C=C2/c3ccc(F)cc3Sc3ccc(C(F)(F)F)cc32)CC1	26%	59%	37.4%	7%	45%	62.9%	21%	68%	82.6% (active)	18%	52%	71.4% (active)	4%	38%	64.5%	24%	56%	88.2% (active)
O=C1NN(C2=NNC3(C(=O)N2)c2ccccc2-c2ccccc23)C(c2ccccc2)=N/C1=C/c1ccc(Cl)cc1	-9%	-5%	32.4%	-13%	-5%	17.4%	-1%	6%	-13.5%	-10%	3%	-3.25%	-16%	-16%	18.4%	-48%	-10%	44.1%
C/C(CC(O)(C(F)(F)F)C(F)(F)F)=N/Nc1ccc([N+](=O)[O-])cc1[N+](=O)[O-]	16%	99% (active)	99.2% (active)	-11%	99% (active)	99.5% (active)	-2%	99% (active)	99.5% (active)	13%	99% (active)	99.3% (active)	-10%	100% (active)	99.5% (active)	12%	99% (active)	99.3% (active)
CS(=O)(=O)c1ccc(C[N+]23CN4CN(CN(C4)C2)C3)cc1	-9%	-2%	-8.25%	0%	13%	14.7%	-20%	-5%	-0.8%	-8%	-4%	43.4%	-4%	6%	-4.75%	-9%	-4%	1.85%
CC(=O)O[C@H]1[C@@H]2CC(C)(C)CC2=C(C=O)C2(C=O)CC12C (some centres not stated)	40%	99% (active)	99.5% (active)	65%	100% (active)	99.5% (active)	62%	99% (active)	99.7% (active)	37%	99% (active)	99.2% (active)	54%	99% (active)	46.8%	55%	99% (active)	99.7% (active)
